This passage reports Potency and activity change, negative = cytotoxicity results from PubChem BioAssay (NCATS).

One experiment concerns CAOV3. The experiment in a line: Primary qHTS to identify gynecologic anti-cancer compounds using libraries of approved drugs and bioactive compounds (AID 1345084). Also: % is scaled to controls: 0 for no effect and ±100 for the full control effect; nearly all actives have a fitted effect of over 55% in size. Particulars: Gynecologic cancer cell panel viability, ATPlite luminescence, 48 h; series mostly up to 57.5 µM. The gist of the method: (§1)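 Cells, 1,000 per well, were allowed to settle for 16 h at 37 C before compound addition. Five concentrations were tested for 48 h, and viability was read by ATPlite luminescence after 15 min at room temperature.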

The subject of a further experiment is CASKI. The description is as above. Particulars: Gynecologic cancer cell panel viability, ATPlite luminescence, 48 h; series mostly up to 57.5 µM. The gist of the method: as §1
For orientation: Cellular ATP, detected with luciferase, serves as a proxy for viable cell number.

Another experiment relates to Es-2. Described as above. The conditions noted are these: Gynecologic cancer cell panel viability, ATPlite luminescence, 48 h; series mostly up to 57.5 µM. An outline of the steps:
as §1

Another experiment has as its system HeLa. Described as above. The conditions noted are these: Gynecologic cancer cell panel viability, ATPlite luminescence, 48 h; series mostly up to 57.5 µM. An outline of the steps:
as §1

The next experiment deals with Hek293T. The experiment is described as above. The conditions noted are these: Gynecologic cancer cell panel viability, ATPlite luminescence, 48 h, control line for the selectivity index; series mostly up to 57.5 µM. The gist of the method:
as §1

A further experiment deals with JEG-3. The experiment is described as above. Particulars: Gynecologic cancer cell panel viability, ATPlite luminescence, 48 h; series mostly up to 57.5 µM. An outline of the steps:
as §1

A further experiment has as its system OV90. The description is as above. The conditions noted are these: Gynecologic cancer cell panel viability, ATPlite luminescence, 48 h; series mostly up to 57.5 µM. The gist of the method: as §1
A further experiment deals with PA-1. The description is as above. Particulars: Gynecologic cancer cell panel viability, ATPlite luminescence, 48 h; series mostly up to 57.5 µM. An outline of the steps: as §1
For a further experiment, the system named is Tov-21-G. The experiment is described as above. The conditions noted are these: Gynecologic cancer cell panel viability, ATPlite luminescence, 48 h; series mostly up to 57.5 µM. An outline of the steps: as §1
A further experiment relates to Tov112D. The experiment is described as above. The conditions noted are these: Gynecologic cancer cell panel viability, ATPlite luminescence, 48 h; series mostly up to 57.5 µM. An outline of the steps: as §1
The next experiment concerns SKOV3. The description is as above. The conditions noted are these: Gynecologic cancer cell panel viability, ATPlite luminescence, 48 h; series mostly up to 57.5 µM. The gist of the method:
as §1

Experiment [1] can be described thus: qHTS assay to identify inhibitors of the type 1 interferon - major histocompatibility complex class I in skeletal muscle: Counter screen cell viability and HiBit confirmation (AID 1347412). Also: potency is read from the fitted curve at half-maximal effect; nearly all actives have a fitted effect of over 60% in size. The conditions noted are these: iHSKM muscle cells + IFN-b, HiBiT or CellTiter-Glo, 24 h. An outline of the steps: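 After 24 h with human IFN-beta (4 ng/ml) and compound titrations (top 46 uM final, 1:3, 12 points), HLA-B HiBit myoblasts were lysed for either Nano-Glo HiBiT luminescence or CellTiter Glo viability on paired plates.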
In general terms: In qHTS, concentration-response curves come from the screen itself.

Each structure is given as a SMILES string. Inconclusive results are not listed. Values without a mark were called inactive. Activity calls are given as the source filed them. Calls follow the shape of the dose curve; as a rule, active = well fitted curve in the direction sought with a large enough effect; inconclusive = small, poorly fitted or top-dose-only effect, or another doubt; inactive = no such curve, though single readings can be large; an effect the other way counts as inactive or inconclusive.

For the molecule `O=C(c1ccc(NS(=O)(=O)c2cccc3cccnc23)cc1)N1CCN(CC2CC2)CC1`, the Potency result in the experiment with CAOV3, with CASKI, with Es-2, in the experiment on HeLa, in the experiment on Hek293T and in the experiment with JEG-3 was “inactive” throughout. Further, the Potency result in the experiment on OV90, with PA-1, in the experiment with Tov-21-G and in the experiment on Tov112D was “inactive” throughout.

Take `FC(F)(F)c1cc(C(F)(F)F)c2ccc3nc(-c4nnco4)cn3c2n1`: the Potency entry with CAOV3, in the experiment on CASKI, in the experiment with Es-2, in the experiment with HeLa, with Hek293T and in the experiment with JEG-3 was “inactive” each time. Moreover, the Potency result with OV90, in the experiment with PA-1, in the experiment on Tov-21-G and with Tov112D was “inactive” in each case.

For `C=C1CC2(C(=O)O)CC1CCC2C1(C)CCCC2(C)C(=O)OC(O)C21` (stereo unspecified), the Potency entry in the experiment on CAOV3, in the experiment on Es-2, in the experiment with HeLa, with Hek293T, in the experiment on JEG-3 and in the experiment with OV90 was “inactive” in each case. Also, the Potency result in the experiment on PA-1, in the experiment on SKOV3, in the experiment with Tov-21-G and in the experiment on Tov112D was “inactive” each time.

Turning to `O=C(c1ccc(F)cc1)C1CCN(CCn2c(=O)nc3n(c2=O)CCCC3)CC1`, the Potency result in the experiment with CAOV3, in the experiment on Es-2, in the experiment with HeLa, in the experiment with Hek293T, in the experiment on JEG-3 and in the experiment on OV90 was “inactive” in each case. Moreover, the Potency result with PA-1, in the experiment with Tov-21-G and in the experiment with Tov112D was “inactive” each time.

`CC[C@@H](c1ccc(F)c(F)c1)n1c(C(=O)OC)c(-c2ccno2)[nH]c1=S`: the Potency entry in the experiment with CAOV3, in the experiment on HeLa, in the experiment with Hek293T, in the experiment with JEG-3, in the experiment with OV90 and in the experiment with PA-1 was “inactive” in each case. In addition, the Potency result in the experiment with Tov-21-G and in the experiment with Tov112D was “inactive” in each case.

For the molecule `Cc1cc(Nc2ncc(Cl)c(Nc3ccccc3S(=O)(=O)C(C)C)n2)c(OC(C)C)cc1C1CCNCC1`, the Potency entry in the experiment on CAOV3, in the experiment on CASKI, with Es-2, with HeLa, with Hek293T and in the experiment with JEG-3 was “inactive” throughout. For the same molecule, the Potency entry in the experiment with PA-1, in the experiment on Tov-21-G and with Tov112D was “inactive” throughout. The Potency in experiment [1] (Viability) is 27.9 µM (active).

Take `CC(=O)N1c2ccccc2C2(O)CC3C(=O)NC(CC(C)C)C(=O)N3C12` (stereo unspecified): the Potency entry with CAOV3, with CASKI, in the experiment on Es-2, with HeLa, with JEG-3 and in the experiment on OV90 was “inactive” throughout. Moreover, the Potency result in the experiment on PA-1, with SKOV3, with Tov-21-G and in the experiment on Tov112D was “inactive” in each case.

For `CCCCNC(=O)[C@@H]1Cc2ccccc2N1C(=O)[C@@H](N)CC`, the Potency result with CAOV3, in the experiment with CASKI, with Es-2, in the experiment with HeLa, with JEG-3 and in the experiment on OV90 was “inactive” each time. The Potency entry in the experiment with PA-1, in the experiment on SKOV3, with Tov-21-G and with Tov112D was “inactive” each time.

`O=C(Nc1cccnn1)N1CCC(=Cc2cccc(Oc3ccc(C(F)(F)F)cn3)c2)CC1`: the Potency entry in the experiment on CAOV3, in the experiment with Es-2, with HeLa, in the experiment on JEG-3, in the experiment with Tov-21-G and in the experiment with Tov112D was “inactive” in each case.

Regarding `C=C1CCC(OC(C)=O)C2(C)CC3(O)OC(=O)C(C)=C3CC12` (stereo unspecified), the Potency entry in the experiment on CASKI, with Es-2, with HeLa, with Hek293T, in the experiment with JEG-3 and in the experiment on OV90 was “inactive” in each case. Besides, the Potency result in the experiment with PA-1, with SKOV3, in the experiment with Tov-21-G and in the experiment with Tov112D was “inactive” in each case.

In the case of `CCn1c2ccccc2c2cc(CNC)ccc21`, the Potency entry with CAOV3, in the experiment with CASKI, in the experiment on Es-2, in the experiment with HeLa, in the experiment with Hek293T and with JEG-3 was “inactive” throughout. Moreover, the Potency result in the experiment on PA-1, with SKOV3, in the experiment with Tov-21-G and in the experiment on Tov112D was “inactive” in each case.

`Cc1cc(N2CCCCC2)nc2ccccc12`: the Potency entry with CAOV3, in the experiment on CASKI, in the experiment with Es-2, in the experiment with HeLa, in the experiment on Hek293T and with OV90 was “inactive” throughout. The Potency result with PA-1, in the experiment with Tov-21-G and in the experiment with Tov112D was “inactive” throughout.

Regarding `C=C[C@@]1(C)CC(=O)C2[C@](C)(O1)[C@@H](OC(C)=O)[C@@H](O)[C@H]1C(C)(C)CCC[C@]21C` (stereo partly specified), the activity change, negative = cytotoxicity in the experiment on CAOV3 was 10.9% [at 11.6 µM]; in the experiment on CASKI, -3.47% [at 11.6 µM]; in the experiment on Es-2, 1.29% [at 11.6 µM]; in the experiment with HeLa, 4.53% [at 11.6 µM]; in the experiment with Hek293T, -0.239% [at 11.6 µM]; in the experiment with JEG-3 it was 7.71% [at 11.6 µM]. The activity change, negative = cytotoxicity in the experiment with PA-1 was 5.09% [at 11.6 µM]; with Tov-21-G it was 0.473% [at 11.6 µM]; in the experiment on Tov112D it was 4.2% [at 11.6 µM].

Regarding `CC1(CCC(=O)O)C(=O)C=CC23CC4CC(OC4(C)C2O)C13` (stereo unspecified), the Potency result with CASKI, with Es-2, with HeLa, with Hek293T, in the experiment on JEG-3 and in the experiment on OV90 was “inactive” each time. For the same molecule, the Potency entry in the experiment on PA-1, with SKOV3, in the experiment with Tov-21-G and with Tov112D was “inactive” in each case.

Regarding `O=C(O)C[C@@H](NC(=O)c1cc(-c2ccc(-c3ccncc3)cc2)cs1)c1ccccc1`, the Potency result in the experiment on CAOV3, with CASKI, with HeLa, with Hek293T, in the experiment on JEG-3 and in the experiment on OV90 was “inactive” in each case. In addition, the Potency result with PA-1, with SKOV3 and with Tov112D was “inactive” each time.

For `CC(C)(C)c1cc(CN2CCN(CC(O)c3ccc(Cl)cc3)CC2)cc(C(C)(C)C)c1O` (stereo unspecified), the Potency entry with CAOV3, in the experiment on Es-2, in the experiment on HeLa, in the experiment on Hek293T, in the experiment with JEG-3 and with OV90 was “inactive” each time. For the same molecule, the Potency entry in the experiment with PA-1, with SKOV3, in the experiment with Tov-21-G and in the experiment on Tov112D was “inactive” each time.

Turning to `N#Cc1ccc2[nH]c(O)c(-c3ccc(CN4CCOCC4)cn3)c2c1`, the Potency result with CAOV3, with CASKI, in the experiment with Es-2, in the experiment with Hek293T, in the experiment on JEG-3 and with OV90 was “inactive” each time. Besides, the Potency entry in the experiment with PA-1, with SKOV3, in the experiment with Tov-21-G and in the experiment with Tov112D was “inactive” each time.

As to `CCOc1cc2ncc(C#N)c(Nc3ccc(OCc4ccccn4)c(Cl)c3)c2cc1NC(=O)/C=C/CN(C)C`, the Potency entry in the experiment with CAOV3, in the experiment on Es-2, in the experiment with Hek293T, with JEG-3, with OV90 and with Tov112D was “inactive” throughout. In addition, the Potency in [1] (HiBiT) is 1.57 µM (active).

For `O=C(O)c1cnn(-c2nc3cc(OC(F)(F)F)c(Cl)cc3[nH]2)c1`, the Potency entry in the experiment on CAOV3, with Es-2, with HeLa, with Hek293T, in the experiment on JEG-3 and with OV90 was “inactive” in each case. Besides, the Potency result with PA-1, in the experiment on Tov-21-G and with Tov112D was “inactive” in each case.
